In PubChem BioAssay (NCI):
About 83,000 compounds went through this panel and 20% of them were active in at least one assay; those are over-represented in the sample as a whole.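 Note: values are percent growth. 100 is the growth of untreated cells, values between 100 and 0 indicate rising inhibition; between -100 and 0 indicates cell death.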 Activity calls are given as the source filed them. The calls were made as follows: active = growth percent below 10; inactive = the rest.

Legend:
Assay in all cases: NCI-60 one-dose screen, 48 h (100 = growth as untreated, 0 = no growth, -100 = all killed)
Settings in all cases: 10 µM unless noted
[1] = test system: HCT-15 colon
[2] = test system: HT29 colon
[3] = test system: SNB-75 CNS
[4] = test system: SNB-19 CNS
[5] = test system: U251 CNS
[6] = test system: PC-3 prostate
[7] = test system: SK-MEL-5 melanoma
[8] = test system: UACC-62 melanoma
[9] = test system: LOX IMVI melanoma
[10] = test system: SK-MEL-28 melanoma
[11] = test system: SK-MEL-2 melanoma
[12] = test system: EKVX NSCLC
[13] = test system: SN12C renal
[14] = test system: UO-31 renal
[15] = test system: TK-10 renal
[16] = test system: ACHN renal
[17] = test system: CAKI-1 renal
[18] = test system: A498 renal
[19] = test system: CCRF-CEM leukemia
[20] = test system: MOLT-4 leukemia

Measured: growth

Cc1ccccc1C1CC(=O)c2ccccc2C1C (stereo not given)
inactive: [1] 96.9% | [2] 100% | [3] 85% | [4] 94.5% | [5] 88.5% | [6] 99.4% | [7] 105% | [8] 87.4% | [9] 100% | [10] 107% | [11] 120% | [12] 101% | [13] 99.1% | [14] 82.1% | [15] 105% | [16] 108% | [17] 106% | [18] 88.5% | [19] 95.2% | [20] 93.5%

CC(=O)c1ccc(N2C(=O)c3ccc(Oc4ccccc4)cc3C2=O)cc1
inactive: [1] 111% | [2] 104% | [3] 108% | [4] 105% | [5] 108% | [6] 91.2% | [7] 103% | [8] 98.9% | [9] 103% | [10] 111% | [11] 110% | [12] 94.1% | [13] 98.4% | [14] 92.5% | [15] 105% | [16] 107% | [17] 101% | [18] 91.5% | [19] 134% | [20] 115%

Nc1c(C(=O)C[C@@H](N)CO)ccc2c1C(=O)CCO2
inactive: [3] 86.2% | [4] 27.4% | [5] 16.7% | [6] 57% | [7] 60.8% | [8] 30.5% | [10] 39.1% | [11] 46.8% | [12] 97.8% | [13] 32.7% | [14] 45.5% | [15] 71.4% | [16] 45.6% | [17] 29.8% | [19] 20.6% | [20] 33.4%
active: [1] 6.97% | [2] -3.16% | [9] -61.7% | [18] -37.5%

CC(C)[C@@]12C[C@@H](OC(=O)C3CO3)[C@@](C)(O1)[C@@H]1CC[C@@H](C)[C@H]1[C@@H]2OC(=O)/C=C/c1ccccc1 (stereo not given in full)
inactive: [1] 98.1% | [2] 93.9% | [3] 80.5% | [4] 94.4% | [5] 76.1% | [6] 86.2% | [7] 97.6% | [8] 77.4% | [9] 88.5% | [10] 110% | [11] 87.9% | [12] 82.3% | [13] 58.6% | [15] 119% | [17] 51.7% | [19] 88.5% | [20] 79.9%
active: [14] -3.56% | [16] 5.97% | [18] -31.7%

O=S1(=O)NCCN1CCNc1nccc(-c2c(-c3cccc(O)c3)nc3sccn23)n1
inactive: [1] 127% | [2] 71.6% | [3] 73.3% | [4] 122% | [5] 120% | [6] 78.5% | [7] 94.4% | [9] 55% | [10] 31.3% | [11] 72.1% | [12] 111% | [13] 95.2% | [14] 116% | [15] 130% | [16] 97% | [17] 80.8% | [18] 118% | [19] 88.1% | [20] 110%
active: [8] 6.31%

CC(C)(C)c1nn(-c2ccccc2)c2c1C(=O)CSC(c1ccccc1Cl)N2 (stereo not given)
active: [3] -1.74%
inactive: [1] 25.1% | [2] 18.5% | [4] 39.8% | [5] 33.2% | [6] 15.5% | [7] 11.6% | [8] 38.7% | [9] 35.5% | [10] 47.3% | [11] 45.5% | [12] 30.8% | [13] 53.8% | [14] 29.2% | [15] 77.5% | [16] 53.7% | [17] 10% | [18] 56.9% | [19] 11.4% | [20] 20.9%

Cc1cc(-c2ccccc2)on1
inactive: [1] 101% | [2] 106% | [3] 99.2% | [4] 104% | [5] 108% | [6] 97.7% | [7] 109% | [8] 110% | [9] 99.4% | [10] 109% | [11] 107% | [12] 103% | [13] 103% | [14] 82.5% | [15] 110% | [16] 103% | [17] 98.2% | [18] 126% | [19] 97.8% | [20] 92.4%

CC(NC(=O)c1ccccc1)C(=O)Nc1ccccc1 (stereo not given)
inactive: [1] 115% | [2] 103% | [3] 88.3% | [4] 107% | [5] 101% | [6] 92.8% | [7] 104% | [8] 104% | [9] 99.6% | [10] 115% | [11] 104% | [12] 105% | [13] 109% | [14] 94.9% | [15] 103% | [16] 103% | [17] 107% | [18] 103% | [19] 90.4% | [20] 101%

COC(=O)c1ccc2c(c1)nc(-c1cc3ccccc3[nH]c1=O)n2-c1cc(C(C)(C)C)[nH]n1
active: [2] 7.39%
inactive: [1] 78.2% | [3] 101% | [4] 35% | [5] 39.7% | [6] 53% | [7] 74.9% | [8] 51.2% | [9] 11.2% | [10] 84.1% | [11] 55.9% | [12] 85.6% | [13] 57.3% | [14] 29.1% | [15] 113% | [16] 78.5% | [17] 67.9% | [18] 59.6% | [19] 30.3% | [20] 18.1%

O=C1/C(=C/c2ccccc2)SC(=Nc2ccccc2)N1Nc1ccccc1
inactive: [3] 24.2% | [4] 23.3% | [12] 18.9% | [14] 14.8% | [15] 31.4% | [16] 10% | [17] 17.1%
active: [1] 9.11% | [2] 5.63% | [5] 6.12% | [6] 9.43% | [7] -95.7% | [8] -4.34% | [9] -62.1% | [10] 8.52% | [11] -25.2% | [13] -58.3% | [18] -33.1% | [19] 6.81% | [20] -1.49%

COc1ccc(C(=O)N2N=C(c3ccc(F)cc3)CC2c2cn(-c3ccccc3)nc2-c2ccccc2)cc1 (stereo not given)
inactive: [1] 55.9% | [2] 37.6% | [3] 72.5% | [4] 80% | [5] 30.6% | [6] 71.6% | [7] 90.7% | [8] 61% | [9] 41.8% | [10] 71.9% | [11] 75.1% | [12] 70.9% | [13] 63% | [14] 68.1% | [15] 80.2% | [16] 86.5% | [17] 63.2% | [18] 93.2% | [19] 57.1% | [20] 42.2%

c1ccc2oc(-c3cnc4nonc4n3)cc2c1
inactive: [1] 107% | [2] 96.3% | [3] 76.6% | [4] 88.8% | [5] 103% | [6] 92.7% | [7] 98.4% | [8] 79.6% | [9] 94.6% | [10] 120% | [11] 95% | [12] 71.2% | [13] 93% | [14] 63.1% | [15] 132% | [16] 82.3% | [17] 86.8% | [18] 103% | [19] 95.8% | [20] 97.2%

C#CCNc1nc(NCCNC(=O)CCl)nc(N(C)CCCCc2ccccc2)n1
active: [9] -12.5%
inactive: [1] 92.4% | [2] 109% | [3] 104% | [4] 99.3% | [5] 98.6% | [6] 107% | [7] 53.8% | [8] 91.7% | [10] 104% | [11] 98.9% | [12] 102% | [13] 77.1% | [14] 82.4% | [15] 97.7% | [16] 100% | [17] 95.2% | [18] 99.2% | [19] 23.8% | [20] 43.3%

C[C@H](NC(=O)c1snnc1C1CC1)c1c(F)cccc1Cl
inactive: [1] 93.9% | [2] 119% | [3] 95.1% | [4] 142% | [5] 90% | [6] 98.9% | [7] 98.2% | [8] 87.8% | [9] 93.9% | [10] 110% | [11] 108% | [12] 115% | [13] 104% | [14] 94% | [15] 129% | [16] 92.1% | [17] 115% | [18] 96.4% | [19] 110% | [20] 101%
